Assay results published in PubChem BioAssay (Tox21).
Values joined by “and” are separate entries in the source; they are usually repeats but may differ in a detail not shown here. Equal entries are not always repeated. Inconclusive results are not listed. Entries that show only a call come without a potency. Some structures have more than one record in an assay (separate samples or runs), and their calls can disagree. Active and inactive are the calls of the source. Unless noted, calls follow the shape of the dose curve; as a rule, active = well fitted curve in the direction sought with a large enough effect in the repeat runs; inconclusive = weak or mixed curves; inactive = no such curve, though single readings can be large; an effect the other way counts as inactive or inconclusive.

Legend:
[1] = qHTS assay to identify aromatase inhibitors - cell viability counter screen (AID 743084); settings: MCF-7 aro ERE viability, CellTiter-Fluor, 24 h; series mostly up to 70.3 µM;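 also: cells stimulated with testosterone during compound exposure; nearly all actives have a fitted effect of over 55% in size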; also: potency is read from the fitted curve at half-maximal effect
[2] = biological target: Aryl hydrocarbon receptor (Homo sapiens) (UniProt P35869); assay: qHTS assay to identify small molecule that activate the aryl hydrocarbon receptor (AhR) signaling pathway (AID 743085); settings: HepG2 AhR-luc (HG2L7.5c1), luciferase, 24 h; series mostly up to 70.3 µM; also: nearly all actives have a fitted effect of over 15% in size; also: potency is read from the fitted curve at half-maximal effect;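 as to activation: HG2L7.5c1 human HepG2 liver cells with stably integrated DRE-driven firefly reporter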
Summary of the method: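 A multiplexed format paired cell viability (CellTiter-Fluor fluorescence) with AhR-dependent luciferase output (ONE-Glo luminescence) in the same wells of HepG2 DRE-luc cells after 24 h compound exposure at 37C.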

[3] = qHTS assay to identify small molecule that activate the aryl hydrocarbon receptor (AhR) signaling pathway - cell viability counter screen (AID 743086); settings: HepG2-AhR-luc viability, CellTiter-Fluor, 24 h; series mostly up to 70.3 µM;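 also: HepG2 liver cells carrying the AhR DRE luciferase reporter; nearly all actives have a fitted effect of over 45% in size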
Summary of the method: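 Cytotoxicity counter screen: CellTiter-Fluor signal (30 min, 37 C) in 4000 HepG2 cells/well carrying the DRE-luciferase reporter, following 24 h compound exposure at 37 C.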

[4] = biological target: Peroxisome proliferator-activated receptor gamma (Homo sapiens) (UniProt P37231); assay: qHTS assay to identify small molecule agonists of the peroxisome proliferator-activated receptor gamma (PPARg) signaling pathway (AID 743094; active = well fitted activation curve with a large enough effect in the signal ratio in the repeat runs, not every such curve was filed as active; the % refers to the signal ratio); settings: HEK293H PPARg-UAS-bla, beta-lactamase FRET ratio, 17 h; series mostly up to 57 µM
Summary of the method: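 Beta-lactamase FRET fluorescence was the read-out after a 1 h room-temperature substrate step, following 17 h compound treatment at 37C of HEK293H cells expressing a UAS-driven bla reporter responsive to PPARg.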

[5] = biological target: Peroxisome proliferator-activated receptor gamma (Homo sapiens) (UniProt P37231); assay: qHTS assay to identify small molecule antagonists of the peroxisome proliferator-activated receptor gamma (PPARg) signaling pathway (AID 743191; calls by dose curve; also: nearly all actives have a fitted effect of over 30% in size; also: potency is read from the fitted curve at half-maximal effect); settings: HEK293H PPARg-UAS-bla, beta-lactamase ratio, antagonist, 17 h; series mostly up to 62.6 µM
Summary of the method: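 Beta-lactamase reporter under UAS control in HEK293H PPARg-bla cells; compound treatment 17 h at 37C. Read-out: fluorescence intensity after 1 h room-temperature incubation with LiveBLAzer B/G FRET substrate.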

[6] = qHTS assay to identify small molecule antagonists of the peroxisome proliferator-activated receptor gamma (PPARg) signaling pathway - cell viability counter screen (AID 743194); settings: PPARg-bla HEK293H viability, CellTiter-Glo luminescence, 17 h; series mostly up to 62.6 µM; also: nearly all actives have a fitted effect of over 55% in size
Summary of the method: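 Viability was measured as CellTiter-Glo luminescence in GeneBLAzer PPARg UAS-bla HEK293H cells. These cells had been exposed 17 h at 37 C to compounds together with rosiglitazone at 50 nM final, with the beta-lactamase readout taken in the same wells.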

[7] = qHTS assay for small molecule agonists of the antioxidant response element (ARE) signaling pathway (AID 743202; active = well fitted activation curve with a large enough effect in the signal ratio in the repeat runs, not every such curve was filed as active; the % refers to the signal ratio; also: potency is read from the fitted curve at half-maximal effect); settings: HepG2 ARE-bla reporter, beta-lactamase FRET, 16 h; series mostly up to 73.3 µM
Summary of the method: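 Quantitative high-throughput format in HepG2 cells bearing an integrated ARE-beta-lactamase reporter. Compound exposure lasted 16 h at 37 C, and fluorescence was read 2 h after adding LiveBLAzer B/G substrate at room temperature.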

[8] = qHTS assay for small molecule agonists of the antioxidant response element (ARE) signaling pathway - cell viability counter screen (AID 743203; calls by dose curve; also: nearly all actives have a fitted effect of over 55% in size; also: potency is read from the fitted curve at half-maximal effect); settings: ARE-bla HepG2 viability, CellTiter-Glo luminescence, 16 h; series mostly up to 73.3 µM
Summary of the method: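 HepG2 cells carrying ARE-driven beta-lactamase; 2,000 cells/well; 5 hrs plating; compound pinned from DMSO; 16 hrs 37C/5% CO2; CellTiter-Glo added; 30 min RT; luminescence.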

[9] = qHTS assay for small molecule activators of the heat shock response signaling pathway - cell viability counter screen (AID 743209); settings: HSE-bla HeLa viability, CellTiter-Glo luminescence, 5 h; series mostly up to 62.6 µM; also: nearly all actives have a fitted effect of over 50% in size; also: potency is read from the fitted curve at half-maximal effect
Summary of the method: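 Luminescence from CellTiter-Glo, added after the beta-lactamase FRET read, gave the viability signal. Cells were HSE-bla HeLa treated with DMSO-dissolved compounds for 5 h at 37 C following overnight plating.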

[10] = qHTS assay for small molecule activators of the heat shock response signaling pathway (AID 743210; active = well fitted activation curve with a large enough effect in the signal ratio in the repeat runs, with a control signal flat, not every such curve was filed as active; the % refers to the signal ratio;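 also: HeLa cells with beta-lactamase reporter driven by heat shock elements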); settings: HeLa HSE-bla reporter, beta-lactamase ratio, 5 h; series mostly up to 62.6 µM
Summary of the method: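 HeLa HSE-bla cells, overnight plating; cpd in DMSO 5 h, 37 C; LiveBLAzer B/G FRET substrate 2.5 h RT; fluorescence intensity read.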

Sequence of Aryl hydrocarbon receptor (Homo sapiens) (P35869 whole entry, looked up): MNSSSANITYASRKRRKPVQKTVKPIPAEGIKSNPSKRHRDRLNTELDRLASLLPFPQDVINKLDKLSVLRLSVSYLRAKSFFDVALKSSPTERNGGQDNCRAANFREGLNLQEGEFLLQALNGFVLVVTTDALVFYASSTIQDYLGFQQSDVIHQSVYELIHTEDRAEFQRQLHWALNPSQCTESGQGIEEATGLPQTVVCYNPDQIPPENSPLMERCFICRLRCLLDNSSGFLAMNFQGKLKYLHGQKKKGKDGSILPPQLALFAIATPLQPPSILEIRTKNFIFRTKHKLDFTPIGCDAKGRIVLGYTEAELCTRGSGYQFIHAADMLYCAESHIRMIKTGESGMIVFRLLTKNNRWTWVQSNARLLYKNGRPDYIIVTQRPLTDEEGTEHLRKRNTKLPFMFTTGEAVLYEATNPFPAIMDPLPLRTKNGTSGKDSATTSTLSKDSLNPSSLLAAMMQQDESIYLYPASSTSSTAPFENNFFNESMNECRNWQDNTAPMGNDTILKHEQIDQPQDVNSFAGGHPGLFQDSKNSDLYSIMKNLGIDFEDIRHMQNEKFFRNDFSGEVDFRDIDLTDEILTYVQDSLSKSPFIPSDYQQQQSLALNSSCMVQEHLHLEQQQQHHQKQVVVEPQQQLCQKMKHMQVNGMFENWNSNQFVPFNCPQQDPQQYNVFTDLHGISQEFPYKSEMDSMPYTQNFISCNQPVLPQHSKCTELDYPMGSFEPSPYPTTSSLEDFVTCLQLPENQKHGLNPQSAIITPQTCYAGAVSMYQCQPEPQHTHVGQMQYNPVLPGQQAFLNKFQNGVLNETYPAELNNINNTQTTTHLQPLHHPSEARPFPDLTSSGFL
Sequence of Peroxisome proliferator-activated receptor gamma (Homo sapiens) (P37231 whole entry, looked up): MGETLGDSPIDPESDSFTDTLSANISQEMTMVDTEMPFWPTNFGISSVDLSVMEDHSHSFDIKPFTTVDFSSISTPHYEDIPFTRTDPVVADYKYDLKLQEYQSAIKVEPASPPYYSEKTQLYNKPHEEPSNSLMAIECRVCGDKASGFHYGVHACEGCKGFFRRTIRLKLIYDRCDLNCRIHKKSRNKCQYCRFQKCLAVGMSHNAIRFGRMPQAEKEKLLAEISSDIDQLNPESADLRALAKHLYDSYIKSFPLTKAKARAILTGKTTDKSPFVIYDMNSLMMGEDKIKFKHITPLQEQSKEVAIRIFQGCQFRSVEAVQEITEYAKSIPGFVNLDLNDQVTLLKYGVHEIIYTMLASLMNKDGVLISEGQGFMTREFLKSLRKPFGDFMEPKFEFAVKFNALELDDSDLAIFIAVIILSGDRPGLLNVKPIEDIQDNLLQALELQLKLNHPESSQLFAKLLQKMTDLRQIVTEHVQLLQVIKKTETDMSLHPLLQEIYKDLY

SMILES | Potency [1] | Potency [2] | outcome [3] | outcome [4] | Potency [5] | outcome [6] | Potency [7] | Potency [8] | Potency [9] | Potency [10]
CN(C)C(=O)Nc1cccc(C(F)(F)F)c1 | inactive | inactive | inactive | inactive | inactive | inactive | inactive | inactive | inactive | inactive
Cl[C@H]1OCCO[C@@H]1Cl | inactive | inactive | inactive | inactive | inactive | inactive | inactive | inactive | inactive | inactive
FC(F)(F)c1ccc(Cl)cc1 | inactive | inactive | inactive | inactive | inactive | inactive | inactive | inactive | inactive | inactive
CCOP(=S)(OCC)Oc1cc(C)nc(C(C)C)n1 | inactive and 27.3 µM (active) | inactive and 6.86 µM (active) | inactive | inactive | inactive | inactive | inactive | inactive and 54.5 µM (active) | inactive and 43.6 µM (active) | inactive
O=P1(NCCCl)OCCCN1CCCl (configuration not stated) | inactive | inactive | inactive | inactive | inactive | inactive | inactive | inactive | inactive | inactive
c1ccc2c(c1)CCCC2 | inactive | inactive | inactive | inactive | inactive | inactive | inactive | inactive | inactive | inactive
CNC(=O)O/N=C/C(C)(C)SC | inactive | inactive | inactive | inactive | inactive | inactive | inactive | inactive | inactive | 
CN(C)C(=O)C(c1ccccc1)c1ccccc1 | inactive | inactive | inactive | inactive | inactive | inactive | inactive | inactive | inactive | inactive
OCc1ccco1 | inactive | inactive | inactive | inactive | inactive | inactive | inactive | inactive | inactive | inactive
O=C(O)Cc1ccccc1 | inactive | inactive | inactive | inactive | inactive | inactive | inactive | inactive | inactive | inactive
N#Cc1ccccn1 | inactive | inactive | inactive | inactive | inactive | inactive | inactive | inactive | inactive | 
Cc1ccc(N=C=O)cc1N=C=O | inactive | 25 µM (active) and 1.08 µM (active) | inactive | inactive | inactive | inactive | inactive | inactive | inactive | 
OCC(O)CCl (configuration not stated) | inactive | inactive | inactive | inactive | inactive | inactive | inactive | inactive | inactive | inactive
Cc1cccc(C)c1NC(=O)CN1CCCC1=O | inactive | inactive | inactive | inactive | inactive | inactive | inactive | inactive | inactive | 
CCSC(=O)N1CCCCCC1 | inactive | inactive | inactive | inactive | inactive | inactive | inactive | inactive | inactive | inactive
O=S(=O)(O)OOS(=O)(=O)O | inactive | inactive | inactive | inactive | inactive | inactive | inactive | inactive | inactive | inactive
Cc1cccc(C)c1N | inactive | inactive | inactive | inactive | inactive | inactive | inactive | inactive | inactive | inactive
Cc1cccc(N)c1C | inactive | inactive and 48.6 µM (active) | inactive | inactive | inactive | inactive | inactive | inactive | inactive | inactive
C=C(C)C(=O)OCC(CC)CCCC (configuration not stated) | inactive | inactive | inactive | inactive | inactive | inactive | inactive | inactive | inactive | inactive
ClCCOCCCl | inactive | inactive | inactive | inactive | inactive | inactive | inactive | inactive | inactive | inactive
C=CC#N | inactive | inactive | inactive | inactive | inactive | inactive | inactive | inactive | inactive | inactive
COP(=S)(OC)SCN1C(=O)c2ccccc2C1=O | inactive | inactive | inactive | inactive | inactive | inactive | inactive | inactive | inactive | inactive

SMILES | Potency [1] | Potency [2] | outcome [3] | outcome [4] | Potency [5] | outcome [6] | Potency [7] | Potency [8] | Potency [9] | Potency [10]
Nc1ncc([N+](=O)[O-])s1 | inactive | inactive | inactive | inactive | inactive | inactive | inactive | inactive | inactive | inactive
CCCCC(CC)C(=O)Cl (configuration not stated) | inactive | inactive | inactive | inactive | inactive | inactive | inactive | inactive | inactive | inactive
CN(C)C(=O)Cl | inactive | inactive | inactive | inactive | inactive | inactive | inactive | inactive | inactive | inactive
COC(C)(C)CCCC(C)C/C=C/C(C)=C/C(=O)OC(C)C (configuration not stated) | inactive | inactive and 60.1 µM (active) | inactive | inactive | inactive | inactive | inactive | inactive | inactive | 
CCCOC(=O)c1ccccc1C(=O)OCCC | inactive | inactive | inactive | inactive | inactive | inactive | inactive | inactive | inactive | inactive
CN(C)NC(=O)CCC(=O)O | inactive | inactive | inactive | inactive | inactive | inactive | inactive | inactive | inactive | inactive
CCNc1nc(Cl)nc(NC(C)C)n1 | inactive | inactive | inactive | inactive | inactive | inactive | inactive | inactive | inactive | inactive
CC(=O)/C=C/c1ccccc1 | inactive | inactive | inactive | inactive | inactive | inactive | inactive | inactive | inactive | inactive
CC(=O)C1CCOC1=O (configuration not stated) | inactive | inactive | inactive | inactive | inactive | inactive | inactive | inactive | inactive | inactive
C=CC(=O)OCCCCCC(C)C | inactive | inactive | inactive | inactive |  | inactive | inactive | inactive | inactive | inactive
O=C/C=C/c1ccccc1 | inactive | inactive | inactive | inactive | inactive | inactive | inactive | inactive | inactive | inactive
CC[N+](=O)[O-] | inactive | inactive | inactive | inactive |  | inactive | inactive | inactive | inactive | inactive
Cc1cc(O)ccc1Cl | inactive | inactive | inactive | inactive | inactive | inactive | inactive | inactive | inactive | inactive
OC[C@@H](O)[C@H]1O[C@@H]2O[C@H](C(Cl)(Cl)Cl)O[C@@H]2[C@H]1O | inactive | inactive | inactive | inactive | inactive | inactive | inactive | inactive | inactive | inactive
N#Cc1cccc(C#N)c1 | inactive | inactive | inactive | inactive | inactive | inactive | inactive | inactive | inactive | inactive
COP(=S)(OC)Oc1ccc(SC)c(C)c1 | inactive | 26.6 µM (active) and 30.3 µM (active) and 24.3 µM (active) | inactive | inactive | inactive | inactive | inactive | inactive | inactive | inactive
COc1nc(NC(C)C)nc(NC(C)C)n1 | inactive | inactive | inactive | inactive | inactive | inactive | inactive | inactive | inactive | inactive
Oc1c(Br)cc(Br)cc1Br | inactive | inactive | inactive | inactive | 43.7 µM (active) | inactive | 15.4 µM (active) | inactive | inactive | inactive
O=[N+]([O-])c1ccc(Cl)c(Cl)c1 | inactive | inactive | inactive | inactive | inactive | inactive | inactive | inactive | inactive | inactive
CNc1cnn(-c2cccc(C(F)(F)F)c2)c(=O)c1Cl | inactive | 27.3 µM (active) | inactive | inactive | inactive | inactive |  | inactive | inactive | inactive
ClC(Cl)c1ccccc1 | inactive | inactive | inactive | inactive | inactive | inactive | inactive | inactive | inactive | inactive
